# Molecular target: Tubulin alpha-1C chain (UniProt Q9BQE3)
# Assay: cross-link between two proteins; cross-linking mass spectrometry
# UniProt Q9BQE3, sequence (Q9BQE3 whole entry): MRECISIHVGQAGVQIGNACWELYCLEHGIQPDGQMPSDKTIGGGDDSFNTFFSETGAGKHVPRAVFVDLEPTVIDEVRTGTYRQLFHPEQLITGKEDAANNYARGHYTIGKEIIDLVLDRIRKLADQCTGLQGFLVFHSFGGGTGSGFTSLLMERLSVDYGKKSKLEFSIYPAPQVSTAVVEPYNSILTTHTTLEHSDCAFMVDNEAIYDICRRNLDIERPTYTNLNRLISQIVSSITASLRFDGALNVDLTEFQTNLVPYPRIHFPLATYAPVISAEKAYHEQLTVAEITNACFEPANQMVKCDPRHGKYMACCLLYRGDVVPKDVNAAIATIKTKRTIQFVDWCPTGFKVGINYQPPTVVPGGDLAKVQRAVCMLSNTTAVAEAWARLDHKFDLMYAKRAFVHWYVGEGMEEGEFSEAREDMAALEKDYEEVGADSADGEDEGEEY
substance,measurement,value
"Tubulin beta chain, P07437",listed as a hit,yes
